Sfp inh: qHTS Assay for Inhibitors of Bacillus subtilis Sfp phosphopantetheinyl transferase (PPTase); 4'-phosphopantetheinyl transferase ffp (Bacillus subtilis), Q9F4F7; hit rate 3.5% among 310,000; AID 1490, 2009; Biochemical Sfp PPTase activity, qHTS; Potency, µM, for the others: largest response in the series, negative = inhibition, most hits filed as inhibitors;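 further: the enzyme is Sfp with the accession as filed and its product quenches rhodamine fluorescence; 0% = enzyme reaction without inhibitor and -100% = no enzyme wells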
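Compounds were incubated with enzyme (final 15 nM) for 15 min at room temperature before substrate addition started the reaction. Fluorescence at 525 nm excitation, 598 nm emission was recorded immediately and after 30 minutes.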
JMJD2A Tudor: qHTS Assay for Inhibitors of JMJD2A-Tudor Domain; Lysine-specific demethylase 4A (Homo sapiens), O75164; AlphaScreen JMJD2A-Tudor / H3K4me3 peptide binding; Potency, µM (top dose mostly 114 µM), inactives show top-dose activity change, negative = inhibition, most hits filed as inhibitors; hit rate 4.4% among 390,000; further: on the % scale 0 is the no-effect control and ±100 the full control effect; nearly all actives have a fitted effect of over 50% in size
Target sequence (O75164 whole entry, looked up, the tested form may be a part): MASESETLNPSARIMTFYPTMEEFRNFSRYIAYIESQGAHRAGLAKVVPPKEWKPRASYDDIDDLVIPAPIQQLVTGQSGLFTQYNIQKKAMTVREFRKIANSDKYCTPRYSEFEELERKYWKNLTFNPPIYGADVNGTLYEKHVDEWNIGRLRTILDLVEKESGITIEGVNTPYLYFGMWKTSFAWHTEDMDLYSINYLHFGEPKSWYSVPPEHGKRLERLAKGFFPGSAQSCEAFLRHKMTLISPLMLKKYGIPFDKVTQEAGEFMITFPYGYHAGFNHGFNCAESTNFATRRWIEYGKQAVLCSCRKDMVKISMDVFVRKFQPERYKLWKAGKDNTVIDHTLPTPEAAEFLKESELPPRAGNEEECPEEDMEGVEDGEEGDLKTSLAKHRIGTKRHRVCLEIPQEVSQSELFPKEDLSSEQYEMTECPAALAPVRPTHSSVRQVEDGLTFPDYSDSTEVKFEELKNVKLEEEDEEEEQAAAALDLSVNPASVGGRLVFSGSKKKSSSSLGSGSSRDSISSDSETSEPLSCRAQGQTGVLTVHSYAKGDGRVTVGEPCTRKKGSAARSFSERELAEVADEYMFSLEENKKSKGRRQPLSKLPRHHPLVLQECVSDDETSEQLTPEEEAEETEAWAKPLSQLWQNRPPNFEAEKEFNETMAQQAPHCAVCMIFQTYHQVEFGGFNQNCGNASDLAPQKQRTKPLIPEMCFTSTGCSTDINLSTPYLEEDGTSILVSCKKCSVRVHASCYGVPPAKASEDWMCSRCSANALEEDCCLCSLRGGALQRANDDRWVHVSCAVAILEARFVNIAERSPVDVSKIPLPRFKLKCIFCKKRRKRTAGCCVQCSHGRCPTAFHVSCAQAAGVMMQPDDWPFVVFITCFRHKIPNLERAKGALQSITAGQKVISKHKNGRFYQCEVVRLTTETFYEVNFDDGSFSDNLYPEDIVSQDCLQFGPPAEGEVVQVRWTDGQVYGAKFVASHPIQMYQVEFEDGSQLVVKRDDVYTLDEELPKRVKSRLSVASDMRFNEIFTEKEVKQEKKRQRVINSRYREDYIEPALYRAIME
L3MBTL1 block: qHTS Assay for the Inhibitors of L3MBTL1; Lethal(3)malignant brain tumor-like protein 1 (Homo sapiens), Q9Y468; AlphaScreen L3MBTL1–H3K9me1 peptide binding; Potency, µM (doses to about 57.1 µM), for the others: at the top dose activity, negative = inhibition, most hits filed as inhibitors; hit rate 0.66% among 230,000; AID 485360, 2010; further: on the % scale 0 is the no-effect control and ±100 the full control effect; nearly all actives have a fitted effect of over 60% in size
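Displacement of a biotinylated histone H3(1-15) peptide monomethylated at Lys9 (75 nM) from L3MBTL1 (50 nM) was measured by AlphaScreen after a 30 min room-temperature compound incubation; cefsulodin titration served as intraplate control.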
G9a inh: qHTS Assay for Inhibitors of Histone Lysine Methyltransferase G9a; Histone-lysine N-methyltransferase EHMT2 (Homo sapiens), Q96KQ7; G9a H3K9 monomethylation, AlphaScreen, 2 h; Potency, µM (titrated, usually from 102 µM), for the others: top-dose activity, negative = inhibition, actives largely listed as inhibitors; hit rate 8.8% among 350,000; AID 504332, 2011; further: on the % scale 0 is the no-effect control and ±100 the full control effect; nearly all actives have a fitted effect of over 75% in size
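Readings reflect AlphaScreen signal from monomethyl-H3K9 antibody detection. HMT at 20 nM; substrate b-H3K9 500 nM; cofactor SAM 20 uM; 2 h RT reaction; compounds tested as titrations in qHTS with 15 min preincubation.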
HP1b chromo inh: HTS for Inhibitors of HP1-beta Chromodomain Interactions with Methylated Histone Tails; Chromobox protein homolog 1 (Homo sapiens), P83916; AlphaScreen HP1-beta / biotin-H3K9me3 peptide binding; Potency, µM (titrated, usually from 114 µM), without a hit: at the top dose activity change, negative = inhibition, usual class: inhibitors; hit rate 0.56% among 390,000; further: nearly all actives have a fitted effect of over 70% in size
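HP1-beta protein (50 nM final) preincubated 30 min at room temperature with biotinylated H3(1-18)K9me3 peptide (50 nM) in PBS pH 7.4, 0.01% Tween-20, then compound added for 30 min. AlphaScreen streptavidin donor/nickel chelate acceptor beads (10 ug/mL final), 30 min dark, luminescence read.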
BAZ2B block: qHTS Assay for Inhibitors of BAZ2B; AID 504333, 2011; Potency, µM (series often up to 114 µM), inactives show at the highest dose activity change, negative = inhibition, hits mostly inhibitors; hit rate 4.4% among 360,000; Bromodomain adjacent to zinc finger domain protein 2B (Homo sapiens), Q9UIF8; AlphaScreen BAZ2B-H3K14Ac peptide displacement; further: on the % scale 0 is the no-effect control and ±100 the full control effect; nearly all actives have a fitted effect of over 60% in size
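AlphaScreen displacement of biotin-H3(5-23)K14Ac peptide (50 nM final) from BAZ2B (50 nM final) in PBS pH 7.4, 0.01% Tween-20; complex preformed 30 min RT, then compounds (top 110 uM) 30 min RT, beads 20 min dark.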
* = called active by the depositor; [ ] = remark or other dose. Compounds with a hit are over-represented: about 12% of the library has one in this group of screens. The call rests on the fitted dose curve; in most records, active means well fitted curve in the direction sought with a large enough effect; inconclusive means small, poorly fitted or top-dose-only effect, or another doubt; inactive means no such curve, though single readings can be large; an effect the other way counts as inactive or inconclusive. Potency means the concentration at half of the fitted maximal effect.

For COc1ccc(O[C@H]2C=C[C@@H](c3ccccc3)O[C@H]2COC(=O)CC/C(C)=N\OC[C@@H](O)[C@H]2O[C@H]3OC(C)(C)O[C@H]3[C@@H]2O)cc1 the results were Sfp inh 16%.
For Fc1ccccc1-n1cc(-c2ccccc2)[nH]c1=S the results were Sfp inh -23%, JMJD2A Tudor inconclusive, L3MBTL1 block -13%, G9a inh 3.5µM*, HP1b chromo inh 1% and BAZ2B block inconclusive.
Cc1ccc(-c2ccc(CCC(=O)O)n2Cc2ccco2)cc1 was read as Sfp inh -18%, JMJD2A Tudor inconclusive, G9a inh 50µM*, HP1b chromo inh -6% and BAZ2B block inconclusive.
For CCn1c(Nc2ccccc2Cl)nc2ccccc21 the results were Sfp inh 13%, JMJD2A Tudor 45µM*, L3MBTL1 block -6%, G9a inh -26%, HP1b chromo inh -9% and BAZ2B block -14%.
COc1ccc(C(=O)CSc2nnc(CNc3ccc(F)cc3)o2)cc1 was read as Sfp inh 15%, JMJD2A Tudor -12%, G9a inh -2%[59 µM], HP1b chromo inh 22% and BAZ2B block -11%.
`COc1ccc(NC2CCCN(C(=O)COc3ccc(Cl)cc3C)C2)cc1OC` (configuration not stated) gave Sfp inh 6%, JMJD2A Tudor inconclusive, G9a inh 50µM*, HP1b chromo inh -38% and BAZ2B block inconclusive.
Cc1[nH]n(-c2ccccc2)c(=O)c1C=Nc1ccc2[nH]c(=O)[nH]c2c1 was read as Sfp inh 10%, JMJD2A Tudor -2%, L3MBTL1 block 5%, G9a inh inconclusive, HP1b chromo inh 24% and BAZ2B block 2%.
C=C1CC[C@H](O)C/C1=C/C=C1\CCC[C@]2(C)[C@@H]([C@H](C)CCCC(C)(C)O)CC[C@@H]12 was read as Sfp inh 21% and G9a inh 1%[12.7 µM].
For O=C(O)Cc1ccc(C(=O)c2ccccc2)s1 the results were Sfp inh 11%, JMJD2A Tudor -26%, G9a inh 18µM*, HP1b chromo inh 19% and BAZ2B block -1%.
For S=C(Nc1ccc(CN2CCCCC2)cc1)Nc1cccc(Cl)c1Cl the results were Sfp inh -8%, JMJD2A Tudor inconclusive, G9a inh 40µM*, HP1b chromo inh 22% and BAZ2B block -25%.
For CCOC(=O)c1cc(-c2ccccc2)n(CCCC(=O)Nc2cc(C)ccc2OC)c1C the results were JMJD2A Tudor inconclusive, G9a inh -39%[59 µM], HP1b chromo inh -10% and BAZ2B block -18%.
COc1cc(OC)cc(C(=O)Nc2ccc3nc(N4CCCCC4)cc(C)c3c2)c1 was read as JMJD2A Tudor -26%, G9a inh -2%[59 µM], HP1b chromo inh 6% and BAZ2B block -16%.
